A selection: hits, their analogues and other compounds. The true share with any hit is near 4.1%.
DAX1 inh-1: inhibitors of human orphan nuclear receptor DAX1 (NR0B1); P51843; HEK293 Gal4-DAX1 luciferase reporter, luminescence; inhibition, % at 6.75 µM; hit rate 0.99% among 340,000;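 active means inhibition above the mean over all tested compounds plus 3 SD, cut at about 4.2% in these data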;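 further: 0% = DAX1-transfected cells with DMSO and 100% = empty-vector control cells with DMSO; inhibition shows as a rise in luminescence from relieved DAX1 repression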
Target sequence (P51843 207-470 limits assumed): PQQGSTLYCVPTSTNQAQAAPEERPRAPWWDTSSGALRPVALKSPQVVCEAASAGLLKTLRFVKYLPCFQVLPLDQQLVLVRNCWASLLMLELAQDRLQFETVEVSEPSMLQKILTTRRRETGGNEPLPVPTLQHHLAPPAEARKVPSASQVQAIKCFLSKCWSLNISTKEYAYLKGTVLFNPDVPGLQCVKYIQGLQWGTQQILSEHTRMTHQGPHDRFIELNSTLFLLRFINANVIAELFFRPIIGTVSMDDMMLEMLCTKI
hgDAF12 agonist: hgDAF-12 agonism, primary luciferase screen; HEK293 GAL4-hgDAF12 UAS-luciferase reporter, agonist luminescence; normalized to butyrate control; activation, % at 6.8 µM; hit rate 1.8% among 370,000;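 active means activation above a cutoff set at the mean of all screened compounds plus 3 SD, cut at about 10% in these data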;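 further: 0% = DMSO wells and 100% = sodium butyrate wells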
hcDAF12 agonist: activates DAF-12 receptor from parasite H. contortus | HEK293 hcDAF-12 lit1-tk-luc reporter, luminescence; 0% DMSO, 100% Δ7-dafachronic acid | activation, % at 6.8 µM | hit rate 1.4% among 370,000 | AID 652067;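 active means activation above the mean of all tested compounds plus 3 SD, cut at about 5.5% in these data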;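 further: 100% = response to 3 µM Δ7-dafachronic acid high control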
DAX1 inh-2: blocks DAX1 repression of SF-1 activated StAR promoter. AID 652010. HEK293T StAR-luciferase reporter, SF-1/DAX-1 repression relief. hit rate 1.1% among 370,000. inhibition, % at 6.8 µM;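 active means inhibition above the mean over all tested compounds plus 3 SD, cut at about 3.6% in these data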;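 further: 0% = DAX-1 cells with DMSO and 100% = cells lacking DAX-1 with DMSO; higher inhibition means more luminescence from relief of DAX-1 repression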
ssDAF12 agonist: activators of S. stercoralis DAF-12 nuclear receptor | HEK293 ssDAF-12/GRIP1 lit1-tk-luc reporter, luminescence; % of 3 µM dafachronic acid response | activation, % at 6.8 µM | hit rate 1% among 370,000 | AID 652126;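 active means activation above the mean over all tested compounds plus 3 SD, cut at about 0.9% in these data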;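 further: 0% = DMSO-only wells and 100% = 3 µM delta7-dafachronic acid wells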
LXR ag: activates human LXR-beta, counter-screen for hcDAF-12 agonists | shares compounds with hcDAF12 agonist | HEK293 Gal4-LXR tk-luc reporter, luminescence, 24 h; normalized: DMSO 0%, positive control 100% | activation, % at 6.8 µM | 3,400 tested, under 10 active;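 active means mean percent activation of the reporter above a cutoff set as the average over tested compounds plus their standard deviation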
hcDAF12 ag: confirmation of H. contortus DAF-12 agonists. activation, % at 6.8 µM. shares compounds with hcDAF12 agonist. HEK293 hcDAF-12 lit1-tk-luc reporter, luminescence; % of Δ7-dafachronic acid response. hit rate 61% among 3,400;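 active means mean activation across triplicate tests above the threshold derived from the earlier primary screen, cut at about 5.5% in these data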;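 further: 0% = DMSO only wells and 100% = 3 µM Δ7-dafachronic acid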
hgDAF12 conf: hgDAF-12 agonism, confirmation assay; shares compounds with hgDAF12 agonist; activation, % at 6.8 µM; HEK293 GAL4-hgDAF12 luciferase reporter, agonist mode; percent of butyrate response; AID 743050; hit rate 80% among 3,300;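 active means mean activation over triplicate wells above the hit cutoff derived from the earlier primary screen, cut at about 11% in these data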;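 further: 0% = DMSO low control and 100% = 2 mM sodium butyrate high control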
LXR ag 2: LXR-beta agonism as DAF-12 counter-screen. activation, % at 6.8 µM. HEK293 Gal4-LXR luciferase reporter, 24 h. shares compounds with hgDAF12 agonist. AID 743051. 3,300 tested, under 10 active;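 active means mean activation of the triplicate above a set limit carried over from the primary screen, none filed active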
* = called active by the depositor; / = no result shown.

SMILES	DAX1 inh-1	hgDAF12 agonist	hcDAF12 agonist	DAX1 inh-2	ssDAF12 agonist	LXR ag	hcDAF12 ag	hgDAF12 conf	LXR ag 2
COc1ccc(C2NC(=O)CS2)cc1OC (stereo unspecified)	1	-2	-1	0	-1	/	/	/	/
COc1cc(F)c(S(=O)(=O)N2CCCN(S(=O)(=O)c3cccc(N)c3)CC2)c(F)c1	/	7	3	/	-1	/	/	/	/
O=C(NCCc1ccccc1)c1cccc(NC(=O)C2CCC2)c1	0	10	2	3	0	/	/	/	/
CCOc1ccc(N(CC(=O)Nc2c(C)n(C)n(-c3ccccc3)c2=O)S(=O)(=O)c2cc(OC)ccc2OC)cc1	/	2	-1	0	-1	/	/	/	/
CN(C)S(=O)(=O)Oc1ccc(C(=O)Nc2ccc([N+](=O)[O-])cc2)cc1	-4	-5	-3	-2	-2	/	/	/	/
Fc1ccccc1Nc1nc2ccccc2o1	2	16*	8.2*	3	1	2	9.0*	19*	1
C=CCOC(=O)C(CO)NC(=O)CCCC(=O)O (stereo unspecified)	/	7	-2	0	-1	/	/	/	/
O=c1[nH]c2ccccc2c2nc3ccccn3c12	2	12*	8.1*	1	1.7*	0	9.5*	/	/
Cc1cccc(C(=O)Nc2ccc3ccccc3c2)c1	6.8*	14*	7.0*	3	1	2	6.5*	23*	1
CCCN1CCCCC(NC(=O)OC(C)(C)C)C1=O (stereo unspecified)	/	2	2	1	-1	/	/	/	/
O=C(N/N=C/c1cc(Br)cs1)c1ccc2c(c1)OCCO2	/	15*	6.6*	0	-1	1	2	24*	1
Cc1ccc(NC(=O)N2CCc3ccccc32)cc1	-1	15*	10*	3.7*	1.1*	2	11*	23*	1
O=C(Nc1ccc2c(c1)OCO2)c1ccncc1	1	2	0	0	0	/	/	/	/
CC(C)c1ccc(NC(=O)COc2nncc3ccccc23)cc1	-1	-3	0	0	-1	/	/	/	/
CC(C)(N[C@@H](Cc1c[nH]c2ccccc12)C(=O)NCCc1c[nH]c2ccccc12)C(=O)NC1CCCCC1	/	-4	3	/	-1	/	/	/	/
O=C(NCc1ccccc1)c1cc(-c2ccco2)on1	0	2	1	0	-1	/	/	/	/
Oc1ccc(C=NNc2nc3ccccc3s2)c(O)c1	3	13*	9.6*	2	1.8*	2	5	11*	1
Cn1c(N/N=C/c2cc3ccccc3nc2Cl)nc2ccccc21	-2	15*	12*	3	1.4*	2	11*	17*	1
CC(C)(C)CCNc1nc(-c2ccccn2)nnc1-c1ccccc1	/	-12	-5	/	-2	/	/	/	/
Fc1ccc(-n2nnc(-c3cccnc3Cl)n2)cc1	4.4*	17*	7.2*	3	0	1	6	17*	1
COc1ccc(C2CC(=O)C(c3cccc(OC)c3)=CN2Cc2ccccc2)cc1 (stereo unspecified)	/	0	-3	-2	-1	/	/	/	/
O=C1CSC(=S)N1N=Cc1c[nH]c2ccc(Br)cc12	2	4	1	0	0	/	/	/	/
Cc1ccc2oc(-c3ccc(C)c(NC(=S)NC(=O)c4cccs4)c3)nc2c1	4.7*	14*	11*	3.9*	2.6*	1	8.9*	14*	1
Cc1ccc(NC(=O)Cn2nnc(-c3ccccc3F)n2)cc1C	/	0	-3	1	-1	/	/	/	/
O=C(Nc1ccccn1)c1ccc([N+](=O)[O-])cc1Cl	1	0	-1	-1	0	/	/	/	/
SMILES	DAX1 inh-1	hgDAF12 agonist	hcDAF12 agonist	DAX1 inh-2	ssDAF12 agonist	LXR ag	hcDAF12 ag	hgDAF12 conf	LXR ag 2
COc1ccccc1NC(CC(=O)c1ccccc1)C(=O)OCC(=O)c1ccc(C)cc1 (stereo unspecified)	3	14*	8.5*	3	0	2	15*	16*	1
COCCCNC(=O)Cn1nc(Cc2ccncc2)c2ccccc2c1=O	/	0	2	0	-1	/	/	/	/
Nc1nn(-c2ccccc2)c(N)c1N=Nc1ccccc1	-1	22*	9.0*	1	1	1	4	29*	1
CN(C)CCCNc1cc(-c2ccccc2)nc2cc(-c3cccc(F)c3)nn12	1	2	0	0	0	/	/	/	/
CCC1=Nc2ccccc2NC2=C1C(=O)CCC2	2	14*	15*	4	2.6*	0	7.9*	10	0
O=C1c2ccccc2-c2nc3ccccc3cc21	4	15*	7.9*	2	1.0*	1	9.9*	17*	1
Cc1ccc(NC(=O)c2ccc3c(c2)OCO3)cc1Cl	4.7*	17*	8.0*	3	1.7*	1	5	18*	1
Cc1cc(SCC(=O)c2ccc(Cl)cc2)nc(=O)[nH]1	1	15*	6.8*	3	1.3*	2	5.8*	15*	1
COc1ccc(-c2nc3ccccn3c2Cl)cc1	0	14*	15*	3	3.2*	2	19*	24*	1
Cc1ccc2nc(-c3ccc(O)cc3)oc2c1	0	19*	9.0*	3	2.2*	2	7.2*	21*	1
N#Cc1ccc(C(=O)NCC2CCN(C(=O)C(=O)c3cccs3)CC2)cc1	/	-1	-1	-2	-1	/	/	/	/
O=C(O)c1ccccc1C(=O)Nc1ccccc1NC(=O)c1ccccc1C(=O)O	/	15*	7.0*	3	0	0	0	13*	1
NS(=O)(=O)c1ccc(N/C=C\C(=O)c2ccc(F)cc2)cc1	1	16*	6.7*	4.2*	0	1	5	13*	1
Cc1ccc(C)c(NC(=O)[C@@H]2CCCN2S(=O)(=O)c2cccc3cccnc23)c1	/	-4	-3	/	-1	/	/	/	/
c1ccc(Nc2nc3ccccc3o2)cc1	2	14*	8.1*	3	0.9*	1	8.3*	21*	1
Fc1cccc(/C=N/Nc2nncc3ccccc23)c1	-1	21*	12*	3	1.5*	2	14*	23*	1
COc1ccc(OC)c(S(=O)(=O)Nc2ccc(-c3ccc4nnc(C)n4n3)cc2)c1	3	1	4	2	-1	/	/	/	/

High-throughput results from PubChem BioAssay.
